From PubChem BioAssay (EPA / NIEHS)
Activity calls are given as the source filed them. How the source made its calls: active means hit-call score of the fitted dose curve at least 0.9, where 1 is the maximum; inactive means score below 0.9.

Tests used:
Details in all cases: mRNA level, 48 h; actives raise or lower the signal
[1] = read-out: Cytochrome P450 3A4 (Homo sapiens) (UniProt P08684); experiment: LTEA_HepaRG_CYP3A4: Life Technologies and Expression Analysis (LTEA) Assay for CYP3A4 using HepaRG (AID 2283487)
Procedure, shortened: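 Differentiated HepaRG cells, plated 48 h, then dosed 48 h in serum-free induction medium with 0.5% DMSO, 8 half-log concentrations up to 100 uM, duplicate. CYP3A4 mRNA by qRT-PCR, normalized to ACTB/GAPDH/POLR2A; bidirectional fit versus DMSO.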

[2] = read-out: DNA damage-inducible transcript 3 (DDIT3), DDIT3 (gene 1649); experiment: LTEA_HepaRG_DDIT3: Life Technologies and Expression Analysis (LTEA) Assay for DNA damage-inducible transcript 3 (DDIT3) using HepaRG (AID 2283488)
Procedure, shortened: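 DDIT3 transcript was quantified by qRT-PCR with ACTB/GAPDH/POLR2A normalization after 48 h chemical treatment of differentiated HepaRG cells in 0.5% DMSO. Dosing was eight-point, half-log, top 100 uM, duplicate wells. Curves fitted bidirectionally versus DMSO.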

[3] = read-out: Pro-epidermal growth factor (Homo sapiens) (UniProt P01133); experiment: LTEA_HepaRG_EGF: Life Technologies and Expression Analysis (LTEA) Assay for Epidermal growth factor (EGF) using HepaRG (AID 2283489)
Procedure, shortened: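 EGF transcript measured by Fluidigm TaqMan qRT-PCR with three housekeeping genes for normalization, 48 h after dosing HepaRG cultures in duplicate (top 100 uM, half-log steps, 0.5% DMSO vehicle). Gain or loss relative to DMSO fitted.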

[4] = read-out: Early growth response protein 1 (EGR1) transcription factor, EGR1 (gene 1958); experiment: LTEA_HepaRG_EGR1: Life Technologies and Expression Analysis (LTEA) Assay for Early growth response protein 1 (EGR1) transcription factor using HepaRG (AID 2283490)
Procedure, shortened: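 HepaRG, 48 h exposure, 8-pt half-log series from 100 uM, 0.5% DMSO vehicle; EGR1 transcript by TaqMan qRT-PCR (Fluidigm array), housekeeping-normalized; bidirectional fit relative to DMSO baseline.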

[5] = read-out: Ezrin (EZR), EZR (gene 7430); experiment: LTEA_HepaRG_EZR: Life Technologies and Expression Analysis (LTEA) Assay for Ezrin (EZR) using HepaRG (AID 2283491)
Procedure, shortened: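 EZR transcript levels came from Fluidigm qRT-PCR and were normalized to three housekeeping genes after 48 h chemical exposure of HepaRG cells. Dosing used an 8-point half-log series with a 100 uM top concentration in 0.5% DMSO, tested in duplicate; both directions were fitted versus vehicle.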

[6] = read-out: CYP3A5 (gene 1577); experiment: LTEA_HepaRG_CYP3A5: Life Technologies and Expression Analysis (LTEA) Assay for CYP3A5 using HepaRG (AID 2283493)
Procedure, shortened: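 mRNA levels were quantified by qRT-PCR on Fluidigm arrays and normalized to three housekeeping genes. Differentiated HepaRG cells received 48 h exposure (top 100 uM, half-log steps, 0.5% DMSO vehicle, duplicate); bidirectional fitting versus DMSO.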

[7] = read-out: Fatty Acid-Binding Protein 1 (FABP1), FABP1 (gene 2168); experiment: LTEA_HepaRG_FABP1: Life Technologies and Expression Analysis (LTEA) Assay for Fatty Acid-Binding Protein 1 (FABP1) using HepaRG (AID 2283494)
Procedure, shortened: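 qRT-PCR readout of FABP1 transcript (normalized to three housekeeping genes) after 48 h chemical exposure of HepaRG cells; eight concentrations, half-log steps, max 100 uM, 0.5% DMSO vehicle; gain or loss fitted relative to DMSO baseline.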

[8] = read-out: Cytochrome P450 4A22 (Homo sapiens) (UniProt Q5TCH4); experiment: LTEA_HepaRG_CYP4A22: Life Technologies and Expression Analysis (LTEA) Assay for Cytochrome P450 4A22 (CYP4A22) using HepaRG (AID 2283495)
Procedure, shortened: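 Gene expression measured by qRT-PCR against three housekeeping genes (ACTB, GAPDH, POLR2A), with gain or loss fitted relative to 0.5% DMSO vehicle. HepaRG cultures received 48 h chemical treatment, top concentration 100 uM, half-log steps, duplicate wells.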

[9] = read-out: Cytochrome P450 7A1 (Homo sapiens) (UniProt P22680); experiment: LTEA_HepaRG_CYP7A1: Life Technologies and Expression Analysis (LTEA) Assay for Cytochrome P450 7A1 (CYP7A1) using HepaRG (AID 2283496)
Procedure, shortened: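 HepaRG, 48 h exposure, 8-pt half-log series from 100 uM, 0.5% DMSO vehicle, duplicates. Readout: TaqMan qRT-PCR mRNA vs three housekeeping genes; bidirectional curve fit against DMSO baseline.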

[10] = read-out: Glutathione S-Transferase (GSTA2), GSTA2 (gene 2939); experiment: LTEA_HepaRG_GSTA2: Life Technologies and Expression Analysis (LTEA) Assay for Glutathione S-Transferase (GSTA2) using HepaRG (AID 2283497)
Procedure, shortened: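 qRT-PCR readout of GSTA2 transcript, normalized to three housekeeping genes, fitted bidirectionally against 0.5% DMSO baseline. Differentiated HepaRG cells received compound for 48 h at 8 concentrations (top 100 uM, half-log steps).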

[11] = read-out: Glutamate-cysteine ligase catalytic (GCLC), GCLC (gene 2729); experiment: LTEA_HepaRG_GCLC: Life Technologies and Expression Analysis (LTEA) Assay for Glutamate-cysteine ligase catalytic (GCLC) using HepaRG (AID 2283498)
Procedure, shortened: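 HepaRG, 48 h exposure, 8-pt half-log series from 100 uM, 0.5% DMSO vehicle; TaqMan qRT-PCR for GCLC mRNA, housekeeping-normalized; bidirectional curve fit vs DMSO baseline.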

[12] = read-out: growth arrest and DNA damage 45 (GADD45G), GADD45G (gene 10912); experiment: LTEA_HepaRG_GADD45G: Life Technologies and Expression Analysis (LTEA) Assay for growth arrest and DNA damage 45 (GADD45G) using HepaRG (AID 2283499)
Procedure, shortened: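 GADD45G transcript level by qRT-PCR (housekeeping-normalized: ACTB, GAPDH, POLR2A) after 48 h chemical treatment of a single HepaRG lot in serum-free induction medium; eight-point half-log series up to 100 uM in 0.5% DMSO, duplicates, up- or down-regulation scored.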

[13] = read-out: Glutamate-cysteine ligase regulatory (GCLM), GCLM (gene 2730); experiment: LTEA_HepaRG_GCLM: Life Technologies and Expression Analysis (LTEA) Assay for Glutamate-cysteine ligase regulatory (GCLM) using HepaRG (AID 2283500)
Procedure, shortened: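 GCLM expression quantified by qRT-PCR, normalized to three housekeeping genes, after 48 h chemical treatment of HepaRG cells in duplicate at 8 concentrations (top 100 uM, half-log steps, 0.5% DMSO). Changes fitted both directions against vehicle.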

[14] = read-out: Glutathione S-transferase M3 (GSTM3), GSTM3 (gene 2947); experiment: LTEA_HepaRG_GSTM3: Life Technologies and Expression Analysis (LTEA) Assay for Glutathione S-transferase M3 (GSTM3) using HepaRG (AID 2283501)
Procedure, shortened: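 GSTM3 transcript levels came from Fluidigm TaqMan qRT-PCR normalized to three housekeeping genes, fitted in both directions against DMSO. HepaRG cultures received chemicals for 48 h in serum-free induction medium (0.5% DMSO), 8 half-log concentrations up to 100 uM, duplicate.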

[15] = read-out: Heat shock 70 kDa protein 1 (HSPA1A), gene 3303; experiment: LTEA_HepaRG_HSPA1A: Life Technologies and Expression Analysis (LTEA) Assay for Heat shock 70 kDa protein 1 (HSPA1A) using HepaRG (AID 2283502)
Procedure, shortened: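 HSPA1A expression measured by qRT-PCR with ACTB/GAPDH/POLR2A normalization; curves fitted in both directions relative to DMSO vehicle. Exposure: 48 h in HepaRG cells, duplicate 8-point half-log series from 100 uM, 0.5% DMSO, serum-free induction medium.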

[16] = read-out: Hypoxia-inducible factor 1-alpha (Homo sapiens) (UniProt Q16665); experiment: LTEA_HepaRG_HIF1A: Life Technologies and Expression Analysis (LTEA) Assay for Hypoxia-inducible factor 1 (HIF1A) Trancription factor using HepaRG (AID 2283503)
Procedure, shortened: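 HIF1A transcript level read by qRT-PCR (ACTB, GAPDH, POLR2A normalization) after 48 h chemical exposure of HepaRG cultures. Eight half-log concentrations, top 100 uM, 0.5% DMSO vehicle, duplicates; bidirectional curve fit against DMSO baseline.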

[17] = read-out: 3-Hydroxy-3-Methylglutaryl-CoA Synthase 2 (HMGCS2), HMGCS2 (gene 3158); experiment: LTEA_HepaRG_HMGCS2: Life Technologies and Expression Analysis (LTEA) Assay for 3-Hydroxy-3-Methylglutaryl-CoA Synthase 2 (HMGCS2) using HepaRG (AID 2283504)
Procedure, shortened: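 Readout is HMGCS2 transcript by qRT-PCR, housekeeping-normalised (ACTB/GAPDH/POLR2A) and fitted bidirectionally against 0.5% DMSO. Differentiated HepaRG cells received chemicals 48 h, duplicate wells, eight half-log concentrations topping at 100 uM.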

[18] = read-out: HGF (gene 3082); experiment: LTEA_HepaRG_HGF: Life Technologies and Expression Analysis (LTEA) Assay for Hepatocyte Growth Facto (HGF) using HepaRG (AID 2283505)
Procedure, shortened: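 HGF transcript was quantified by TaqMan qRT-PCR against three housekeeping genes after 48 h treatment of HepaRG cells. Exposure ran in duplicate over eight half-log steps topping at 100 uM in 0.5% DMSO vehicle.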

[19] = read-out: Insulin Like Growth Factor 1 (IGF1), IGF1 (gene 3479); experiment: LTEA_HepaRG_IGF1: Life Technologies and Expression Analysis (LTEA) Assay for Insulin Like Growth Factor 1 (IGF1) using HepaRG (AID 2283506)
Procedure, shortened: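 Expression measured by TaqMan qRT-PCR on a Fluidigm array, with three housekeeping genes for normalisation, after 48 h treatment of HepaRG cells. Top concentration 100 uM with half-log steps, 0.5% DMSO vehicle, bidirectional fit.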

[20] = read-out: Intercellular Adhesion Molecule 1 (ICAM1), ICAM1 (gene 3383); experiment: LTEA_HepaRG_ICAM1: Life Technologies and Expression Analysis (LTEA) Assay for Intercellular Adhesion Molecule 1 (ICAM1) using HepaRG (AID 2283507)
Procedure, shortened: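 ICAM1 transcript levels measured by qRT-PCR, normalized to three housekeeping genes (ACTB, GAPDH, POLR2A), after 48 h chemical exposure of HepaRG cells. Duplicate eight-point half-log series from 100 uM in 0.5% DMSO; gain or loss fitted against vehicle.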

Measured: AC50

Cytochrome P450 3A4 (Homo sapiens), sequence (P08684 whole entry, looked up): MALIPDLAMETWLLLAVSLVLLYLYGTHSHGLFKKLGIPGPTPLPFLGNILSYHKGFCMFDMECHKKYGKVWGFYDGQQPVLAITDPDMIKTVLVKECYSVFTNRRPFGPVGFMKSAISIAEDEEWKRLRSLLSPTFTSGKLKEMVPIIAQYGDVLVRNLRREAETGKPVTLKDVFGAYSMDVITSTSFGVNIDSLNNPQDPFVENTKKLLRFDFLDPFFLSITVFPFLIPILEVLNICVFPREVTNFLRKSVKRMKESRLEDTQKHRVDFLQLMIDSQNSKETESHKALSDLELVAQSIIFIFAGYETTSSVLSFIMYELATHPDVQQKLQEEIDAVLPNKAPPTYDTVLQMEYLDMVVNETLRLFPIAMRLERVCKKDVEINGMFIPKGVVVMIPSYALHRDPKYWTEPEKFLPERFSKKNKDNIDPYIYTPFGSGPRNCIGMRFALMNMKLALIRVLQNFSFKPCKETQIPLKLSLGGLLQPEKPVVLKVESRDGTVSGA
Hypoxia-inducible factor 1-alpha (Homo sapiens), sequence (Q16665 whole entry, looked up): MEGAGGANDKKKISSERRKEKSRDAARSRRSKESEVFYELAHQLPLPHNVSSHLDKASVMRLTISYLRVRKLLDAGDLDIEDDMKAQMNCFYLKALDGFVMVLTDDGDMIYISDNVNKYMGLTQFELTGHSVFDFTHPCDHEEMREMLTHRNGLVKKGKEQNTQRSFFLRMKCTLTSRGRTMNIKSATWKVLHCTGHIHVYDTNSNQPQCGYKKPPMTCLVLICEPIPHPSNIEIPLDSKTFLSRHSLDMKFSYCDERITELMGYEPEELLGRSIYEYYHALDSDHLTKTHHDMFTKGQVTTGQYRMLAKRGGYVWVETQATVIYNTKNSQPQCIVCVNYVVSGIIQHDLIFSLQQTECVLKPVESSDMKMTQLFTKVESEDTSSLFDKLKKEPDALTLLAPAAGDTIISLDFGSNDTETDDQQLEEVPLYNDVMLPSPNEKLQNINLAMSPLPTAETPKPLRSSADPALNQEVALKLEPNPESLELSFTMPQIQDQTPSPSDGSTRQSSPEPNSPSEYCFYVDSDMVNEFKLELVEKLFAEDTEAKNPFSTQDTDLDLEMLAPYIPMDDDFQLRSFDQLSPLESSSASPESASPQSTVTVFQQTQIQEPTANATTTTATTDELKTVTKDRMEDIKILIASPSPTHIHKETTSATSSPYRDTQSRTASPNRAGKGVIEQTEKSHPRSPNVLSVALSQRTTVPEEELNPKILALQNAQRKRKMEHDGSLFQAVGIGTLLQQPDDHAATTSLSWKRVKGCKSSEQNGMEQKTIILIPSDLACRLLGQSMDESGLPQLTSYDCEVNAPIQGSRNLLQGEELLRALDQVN

c1ccc2c(c1)Nc1ccccc1S2
active: [7] 50 µM | [9] 20.2 µM | [19] 50 µM
inactive: all other assays above

Cc1ccc([N+](=O)[O-])cc1C
inactive: all assays above

CN(C)C(=O)Cl
inactive: all assays above

ClC(Cl)(Cl)c1ccccc1
inactive: all assays above

CCCCN(CCCC)SN(C)C(=O)Oc1cccc2c1OC(C)(C)C2
active: [1] 8.27 µM | [9] 50 µM
inactive: all other assays above

c1nc[nH]n1
active: [4] 0.109 µM | [14] 12.6 µM | [20] 0.112 µM
inactive: all other assays above

Nc1ccc2ccccc2c1
active: [7] 18.9 µM
inactive: all other assays above

O=[N+]([O-])c1ccc(Cl)c(Cl)c1
inactive: all assays above

CCCN(CCC)c1c([N+](=O)[O-])cc(C(C)C)cc1[N+](=O)[O-]
active: [3] 29 µM | [7] 9.92 µM | [9] 50 µM | [13] 9.92 µM | [14] 3.04 µM | [15] 16.7 µM | [19] 71.1 µM
not listed: [1]
inactive: all other assays above

Cc1ccc(O)cc1C
not listed: [1] | [6] | [8] | [9] | [18]
inactive: all other assays above

COCCOCCO
not listed: [1]
inactive: all other assays above

O=P(Oc1ccccc1)(Oc1ccccc1)Oc1ccccc1
active: [1] 3.44 µM | [2] 75.4 µM | [11] 74.9 µM | [12] 50 µM | [13] 50 µM | [19] 4.15 µM
not listed: [6] | [16] | [17]
inactive: all other assays above

Cc1ccc(N)cc1N
active: [9] 18 µM
inactive: all other assays above

CCOC(=O)c1ccccc1C(=O)OCC
inactive: all assays above
